According to PubChem BioAssay AID624170 (National Center for Advancing Translational Sciences (NCATS), 2012):
About 850 (0.21%) of roughly 410,000 compounds were called active. Inconclusive results (about 2%) are left out. The entries come from a sample that favours actives as a whole. A number with no mark means an inactive call. Calls follow the shape of the dose curve; as a rule, active = well fitted inhibition curve with a large enough effect; inconclusive = small, poorly fitted or top-dose-only effect, or another doubt; inactive = no such curve, though single readings can be large or run the other way. Square brackets hold non-standard residues; d marks the D form. Side chains are listed from the residue outwards. Peptide text beside a SMILES is read from it. * marks the point of attachment. X1 = CCC(C)C(N)C1=NC(C(=O)*)CS1; Orn = NCCC[CH](N)C(=O)O

target: Glutaminase kidney isoform, mitochondrial (Homo sapiens) (UniProt O94925); test: qHTS for Inhibitors of Glutaminase (GLS); details: GLS enzymatic activity, qHTS titration; series mostly up to 45.5 µM; activity change, negative = inhibition: at the top concentration
Source text: Glutaminase (GLS) catalyzes the hydrolysis of glutamine into glutamate and ammonia. It plays a critical role in glutaminolysis, which is an important energy source for proliferating cells. It was shown that c-Myc, an oncogenic transcription factor known to regulate microRNAs and to stimulate cell proliferation, increases glutamine metabolism by stimulating the expression of GLS via direct suppression of miR23a and miR23b.
GLS is also thought to play a pathogenic role on HAD using a human HIV-1 infected macrophage system. […] GLS inhibition limits glutamate release and provides neuroprotection against HIV-1 infected macrophages.
The overall goal of this project is to identify small molecule inhibitors of GLS through quantitative high throughput screening (qHTS) of the MLSMR. A validated potent and selective inhibitor can be used as a tool molecule to further study the pharmacology of its target as well as explore its potential therapeutic application in cancer and inflammatory neurological disorders, such as HIV1-associated dementia (HAD) and multiple sclerosis.
NIH Chemical Genomics Center [NCGC]
NIH Molecular Libraries Probe Centers Network [MLPCN]
Assay Submitter (PI): Barbara S. Slusher, Johns Hopkins University
Three 3 uL of hKGA is dispensed into black well 1536-well plates in 45 mM KH2PO4 (pH 8.2), 0.02% Tween-20. Then 23 nL of compounds are added through pin tool transfer. To this, 1 uL of 1mM L-Glutamine and 1 uL of a solution of L-Glutamateoxidase, HRP, Amplex red are added. Plate is centrifuged for 25 sec before an initial fluorescence read is obtained on the ViewLux, after 30 min of RT incubation, the final read is taken on the ViewLux.
% is scaled to controls: 0 for no effect and ±100 for the full control effect; potency is read from the fitted curve at half-maximal effect.

Glutaminase kidney isoform, mitochondrial (Homo sapiens), sequence (O94925 whole entry, looked up, canonical isoform): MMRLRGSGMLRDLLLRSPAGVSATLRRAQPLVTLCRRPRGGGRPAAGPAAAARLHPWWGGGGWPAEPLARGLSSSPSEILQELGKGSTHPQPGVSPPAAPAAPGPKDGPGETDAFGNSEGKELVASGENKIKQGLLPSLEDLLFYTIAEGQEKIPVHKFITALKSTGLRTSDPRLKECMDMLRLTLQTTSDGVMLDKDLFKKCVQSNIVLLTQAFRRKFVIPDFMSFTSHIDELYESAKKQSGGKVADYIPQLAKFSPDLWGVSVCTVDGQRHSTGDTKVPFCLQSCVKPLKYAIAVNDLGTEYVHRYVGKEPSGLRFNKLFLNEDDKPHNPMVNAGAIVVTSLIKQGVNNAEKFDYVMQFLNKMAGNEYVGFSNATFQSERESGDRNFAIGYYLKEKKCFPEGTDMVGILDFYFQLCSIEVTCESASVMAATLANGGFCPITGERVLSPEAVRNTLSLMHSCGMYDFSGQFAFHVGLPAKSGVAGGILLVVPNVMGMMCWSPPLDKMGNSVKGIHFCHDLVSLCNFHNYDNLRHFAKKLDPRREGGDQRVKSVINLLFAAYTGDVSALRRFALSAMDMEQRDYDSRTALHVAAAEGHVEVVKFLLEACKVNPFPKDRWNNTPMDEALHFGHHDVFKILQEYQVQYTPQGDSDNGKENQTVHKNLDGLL

Row | Structure (SMILES) | Potency | activity change, negative = inhibition
1 | O=C(O)/C=C/C(=O)NNc1ccc([N+](=O)[O-])cc1 | 11.2 µM (active) | –
2 | N#C/C(=C\c1cccc(F)c1)c1nc(-c2cc3c(ccc4ccccc43)oc2=O)cs1 | – | 9.66%
3 | COc1ccc(Cl)cc1S(=O)(=O)Nc1cccc(C(=O)O)c1 | – | 13.6%
4 | COc1ccc(-n2c(O)c(C=NCC(c3ccco3)N3CCCC3)c3ccccc3c2=O)cc1OC (centres undefined) | – | -0.259%
5 | COc1cc(C(=O)N2CCC(c3ccncc3)CC2)cc(OC)c1OC | – | -16%
6 | COc1ccc(OC)c([C@H](O)CNC(=O)CN)c1 | – | -13.6% [at 20 µM]
7 | CCN1C(=O)c2ccccc2S(=O)c2ccc(C(=O)NCc3ccc(F)cc3)cc21 (centres undefined) | – | -0.753%
8 | Cc1nc(N2CCOCC2)c2c(C(=O)NCc3cccc(Cl)c3)c(C)oc2n1 | – | 0.0319%
9 | Nc1ccc2nc3c(=O)[nH]c(=S)[nH]c3nc2c1 | 3.16 µM (active) | –
10 | CC[C@]1(C)CC(=O)NC1=O | – | 0.282%
11 | O=C(O)CCCCC(=O)O | – | -1.94%
12 | CC1(C)S[C@@H]2[C@H](NC(=O)COc3ccccc3)C(=O)N2C1C(=O)OCc1ccccc1 (some centres undefined) | – | 4.77%
13 | CCOc1ccc(-n2c(O)c(/C=N/Nc3nc(C)cc(C)n3)c3ccccc3c2=O)cc1 | 11.2 µM (active) | –
14 | Cc1cc(C)c2sc(NC(=O)c3ccc(S(=O)(=O)N4CCCC4)cc3)nc2c1 | – | 3.27%
15 | CC(C)(C)C(=O)NCCCNc1ccc([N+](=O)[O-])cc1 | – | -9.97%
16 | O=C(CCSCc1ccccc1F)N1CCN(c2ccc(Cl)cc2)CC1 | – | 0.607%
17 | CN1CC(O)c2cc(N=NC(N)=O)c(O)cc21 (centres undefined) | – | 4.71%
18 | CCN1C(=O)c2cccc3c(S(=O)(=O)Nc4ccccc4O)ccc1c23 | 11.2 µM (active) | –
19 | CC(=O)OC1C([N+]2(C)CCCCC2)C[C@H]2C3CC[C@H]4C[C@H](OC(C)=O)C([N+]5(C)CCCCC5)CC4(C)C3CCC12C (some centres undefined) | – | 4.13%
20 | Cc1cc(C)c2nc(-c3ccco3)cc(C(=O)O)c2c1 | 11.2 µM (active) | –
21 | CCOc1ccc(-n2c(C)nc3c(cnn3-c3ccc(C)cc3)c2=O)cc1 | – | -4.38%
22 | CCOC(=O)CN1C(C(=O)c2ccccc2)=C(OC(=O)C(C)(C)C)c2ccccc2S1(=O)=O | – | -4.55%

Row | Structure (SMILES) | Potency | activity change, negative = inhibition
23 | CCC(C)C(N)C1=NC(C(=O)NC(CC(C)C)C(=O)NC(CCC(=O)O)C(=O)NC(C(=O)NCCCCC2NC(=O)C(CC(N)=O)NC(=O)C(CC(=O)O)NC(=O)C(Cc3cnc[nH]3)NC(=O)C(Cc3ccccc3)NC(=O)C(C(C)CC)NC(=O)C(CCCN)NC2=O)C(C)CC)CS1 (stereo not drawn) (cyclo(DNK([Ile-Glu-Leu-X1])[Orn]IFH); configuration not given here) | – | 5.57%
24 | CCC(C)C1OC2(C=CC1C)CC1CC(C/C=C(/C)C(OC3CC(OC)C(OC4CC(OC)C(NC(C)=O)C(C)O4)C(C)O3)C(C)/C=C\C=C3\COC4C(O)C(C)=CC(C(=O)O1)C34O)O2 (centres undefined) | – | -26.7%
25 | CCCN(CC)[C@@H](CC)C(=O)Nc1c(C)cccc1C | – | 3.2%
26 | O=S(O)CNc1ccc(S(=O)(=O)c2ccc(NCS(=O)O)cc2)cc1 | – | -9.19%
27 | CCc1ccc(NC(=O)CN2C(=O)CCSc3ccc(S(=O)(=O)N4CCCC4)cc32)cc1 | – | -1.16%
28 | CN(N)c1nc(N2CCCC2)nc(N2CCCC2)n1 | 14.1 µM (active) | –
29 | CCOC(=O)CSc1nc2c(c(=O)n(Cc3ccccc3Cl)c(=O)n2C)n1C | 7.94 µM (active) | –
30 | O=C1c2c(O)cccc2[C@@H]([C@@H]2O[C@H](CO)[C@@H](O)[C@H](O)[C@H]2O)c2cc(CO)cc(O)c21 | – | -1.67%
31 | COCCn1c(Cc2cccn2C)nnc1SCC(=O)Nc1nccs1 | – | -12.2%
32 | C[C@]12CC[C@@H]3c4ccc(O)cc4C[C@@H](CCCCCCCCCS(=O)CCCC(F)(F)C(F)(F)F)C3[C@@H]1CC[C@@H]2O (some centres undefined) | – | 1.78%
33 | Cc1cc2nc(NC(=O)c3ccc(S(=O)(=O)N4CCOCC4)cc3)sc2cc1C | – | -6.57%
34 | COc1ccc(CCNC(=O)CCCCn2c(=O)c3ccccc3n(Cc3ccccc3)c2=O)cc1OC | – | -3.74%
35 | COc1cc2c(cc1OC)CC(=O)N(CCCN(C)C[C@H]1Cc3cc(OC)c(OC)cc31)CC2 | – | 33.9%
36 | CO[C@H]1C[C@@H](O[C@@H]2[C@@H](C)O[C@@H](O[C@@H]3/C(C)=C/CC4C[C@@H](C[C@]5(C=C[C@@H](C)[C@H](C6CCCCC6)O5)O4)OC(=O)[C@@H]4C=C(C)[C@@H](O)[C@H]5OC/C(=C\C=C\[C@@H]3C)[C@]54O)C[C@H]2OC)O[C@@H](C)[C@@H]1O | – | -20%
37 | COc1ccc(/C=N/NC(=O)Cn2cc(C(F)(F)F)ccc2=O)cc1 | inactive | –
38 | C[C@H]1C[C@H]2[C@@H]3CCC4=CC(=O)C=C[C@]4(C)[C@@H]3C(=O)C[C@]2(C)[C@@]1(O)C(=O)CO | – | 10.2%
39 | COc1cc(NC(=O)c2nn(-c3ccc(C)cc3)c(=O)c3c2c2ccccc2n3C)cc(OC)c1OC | – | -5.7%
40 | Cc1cc(NC(=O)c2cccc(Cl)c2)ccc1-c1cc2ccccc2oc1=O | – | -8.99%
41 | CC(C)CCN(C(=O)Nc1ccc(Cl)c(Cl)c1)C(C)c1cccs1 (centres undefined) | – | 6.32%
42 | COc1ccc2oc(C(=O)NCC(Cc3ccccc3)N(C)C)c(C)c2c1 (centres undefined) | – | 11%
43 | COC(=O)[C@@H]1CC2=CC(=O)CC[C@]2(C)[C@@]23O[C@@H]2C[C@@]2(C)[C@@H](CC[C@@]24CCC(=O)O4)[C@H]13 | – | 11.8%
44 | NNc1nnc(NN)c2ccccc12 | – | 18.4%
